Screening results (PubChem BioAssay)
Most compounds without a hit are left out; they make up all but 19% or so of the library.
KB-V1 MDR tox – KB-V1 MDR subline cytotoxicity; KB-V1 MDR cells viability, CellTiter-Glo, 72 h; hit rate 3.4% among 400,000; Potency, µM (top dose mostly 46.1 µM), actives largely listed as cytotoxic; further: nearly all actives have a fitted effect of over 60% in size
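Drug-selected KB-V1 cells, grown in DMEM lacking phenol red with 10% FBS, receive compound titrations; after three days at 37 degrees C, surviving cell ATP is quantified by CellTiter-Glo luminescence and responses normalized and curve-fitted.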
HT1080 IDH1KD tx – toxicity to HT-1080 IDH1 knockdown cells (counter line); HT-1080 IDH1 knockdown viability, ATP luminescence, 48 h; Potency, µM (highest dose often 46.1 µM), inactives show top-dose activity, negative = toxicity, usual class: cytotoxic; hit rate 2% among 360,000;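 further: 0% = DMSO wells and -100% = cell-free medium wells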
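In this qHTS, HT-1080 cells depleted of IDH1 are exposed for 48 h at 37 °C to compound titrations. Toxicity is scored from CellTiter-Glo luminescence, with DMSO as full viability and medium alone as none.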
HT1080-NT tox – kills 2HG-producing HT-1080-NT fibrosarcoma cells; HT-1080-NT fibrosarcoma viability, CellTiter-Glo ATP luminescence, 48 h; Potency, µM (series often up to 46.1 µM), for inactives: at the highest dose activity, negative = less viability, most hits filed as cytotoxic; hit rate 1.6% among 360,000; AID 686970;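 further: NT is the 2HG producing partner of a matched IDH1 knockdown line; 0% = DMSO-treated cells and -100% = media-only wells without cells; nearly all actives have a fitted effect of over 55% in size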
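Viability of the 2HG-overproducing fibrosarcoma line after 48 hours of compound exposure at 37 degrees C was determined by luminescence with CellTiter-Glo, and concentration-effect curves were then fitted and categorized.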
TDP1 cell CPT – growth inhibition of DT40 Tdp1-/-;hTDP1 cells with camptothecin (screen for TDP1 inhibitors); hit rate 12% among 420,000; chicken DT40 Tdp1-/-;hTDP1 cells + 20 nM CPT, ATP luminescence, 48 h; AID 686979; Potency, µM (titrated, usually from 46.2 µM), without a hit: at the highest dose activity change, negative = growth inhibition, most hits filed as inhibitors; further: nearly all actives have a fitted effect of over 55% in size
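Cell growth measured by CellTiter-Glo luminescence after a minimum 48 h, 37 C compound exposure with 20 nM CPT in Tdp1-knockout DT40 cells stably expressing hTDP1, seeded 400/well; qHTS titration format.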
DT40 TDP1 no CPT – qHTS for Inhibitors of human tyrosyl-DNA phosphodiesterase 1 (TDP1): qHTS in cells in absence of CPT; DT40 Tdp1-/- hTDP1 cells, no CPT, ATP luminescence, 48 h; Potency, µM (doses to about 46.2 µM), without a hit: top-dose activity change, negative = growth inhibition, hits mostly inhibitors; hit rate 15% among 420,000; further: nearly all actives have a fitted effect of over 55% in size
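DT40 Tdp1-/-;hTDP1 cells, no CPT (DMSO vehicle only), 400 cells/well; compounds pin-transferred; ≥48 hr, 37 °C; CellTiter-Glo 30 min RT dark, luminescence read.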
KB-3-1 cytotox – KB-3-1 parental cell cytotoxicity | KB-3-1 viability, CellTiter-Glo ATP luminescence, 72 h | Potency, µM (highest dose often 46.1 µM), most hits filed as cytotoxic | hit rate 1.4% among 400,000 | AID 1347075; further: nearly all actives have a fitted effect of over 60% in size
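Viability of parental KB-3-1 cells, measured by CellTiter-Glo luminescence, followed a 72 h incubation at 37 °C with pinned compounds in phenol-red-free DMEM containing 10% FBS.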
Active calls of the source: *; i = inactive; ? = inconclusive; . = not tested or not shown; [ ] = dose if it differs, or a comment. The call rests on the fitted dose curve; in most records, active means well fitted curve in the direction sought with a large enough effect; inconclusive means small, poorly fitted or top-dose-only effect, or another doubt; inactive means no such curve, though single readings can be large; an effect the other way counts as inactive or inconclusive. Unless noted, on the % scale 0 is the no-effect control and ±100 the full control effect; potency means the concentration at half of the fitted maximal effect.

SMILES | KB-V1 MDR tox | HT1080 IDH1KD tx | HT1080-NT tox | TDP1 cell CPT | DT40 TDP1 no CPT | KB-3-1 cytotox
CCCn1c(CCNc2nc(-c3cccc(Br)c3)cs2)nc2ccccc21 | i | 15% | 14% | -27% | ? | i
COc1cccc(Oc2coc3cc(OC(=O)N4CCOCC4)ccc3c2=O)c1 | ? | -2% | -15% | ? | ? | i
CCCCn1c(SCC(=O)c2ccc(OC)cc2OC)nc2cc(S(N)(=O)=O)ccc21 | 18µM* | -3% | -6% | -53% | ? | i
Cc1cc(-n2c(C)cc(C(=O)COc3ccc(F)c(F)c3)c2C)no1 | i | -6% | 0% | 23µM* | 21µM* | i
Cc1cccc(NC(=S)NC2CC3CCC(C2)N3Cc2ccco2)c1 (stereo unspecified) | ? | 0% | 0% | -22% | -9% | i
O=C(NCC(c1ccco1)N1CCc2ccccc21)c1cccc([N+](=O)[O-])c1 (stereo unspecified) | ? | -17% | -22% | 16µM* | 21µM* | i
CC1(C(=O)OCc2cc(=O)n3cc(Br)ccc3n2)CC1(Cl)Cl (stereo unspecified) | i | 3% | -3% | -6% | -25% | i
COc1ccccc1OCc1ccc(C(=O)NCC2CCCO2)o1 (stereo unspecified) | ? | -6% | 0% | -1% | -12% | i
CC(=O)c1ccc(N2CCN(Cc3cc(=O)n4c(-c5ccccc5)csc4n3)CC2)cc1 | i | -18% | ? | ? | 21µM* | i
CCOc1ccc(S(=O)(=O)Nc2cc(C)ccn2)c2ccccc12 | 18µM* | -6% | 2% | ? | ? | ?
CC[C@]12c3[nH]c4cc(CCC(=O)N(C)C)ccc4c3CCN1C(=O)[C@@H](CC(=O)NC/C=C(\C)CCC=C(C)C)C[C@@H]2C(=O)N1CCN(C(=O)c2ccco2)CC1 | i | 21µM* | ? | 10µM* | 5.8µM* | ?
CCc1ccc(C2=NNC(=Nc3cccc(S(=O)(=O)N(C)C)c3)SC2)cc1 | ? | ? | 21µM* | 21µM* | 18µM* | ?
COc1ccccc1NC(=O)C(C)Sc1nc2ccccc2c(=O)n1CC1CCCO1 (stereo unspecified) | i | -5% | 3% | ? | -24% | i
COc1ccc(C(CC(=O)c2ccc(C)cc2)C(C#N)C#N)cc1OC (stereo unspecified) | ? | 23µM* | 21µM* | 4.1µM* | 5.2µM* | ?
COc1cccc(N2C(=O)C(CC(=O)Nc3ccccc3)N(C3CCCCC3)C2=O)c1 (stereo unspecified) | ? | 0% | 5% | -8% | -25% | i
Cc1ccc(NC(=O)C2c3ccccc3-c3ccccc32)cc1 | i | -5% | -5% | 6.5µM* | ? | i
COc1cc(Cl)c(NC(=O)c2cc(S(=O)(=O)N3CCCCC3)c[nH]2)c(OC)c1 | i | . | . | -13% | -18% | i
Cc1cc(C)c2cc(CN(CCCN(C)C)C(=S)NCc3ccccc3)c(=O)[nH]c2c1 | i | ? | ? | 21µM* | ? | i
CC1CCCN(C(=O)c2sc3cc([N+](=O)[O-])ccc3c2Cl)C1 (stereo unspecified) | i | -18% | -17% | 26µM* | 16µM* | i
CCOC1=C2CN(S(=O)(=O)c3ccc(C)cc3)C(c3ccc(CC)cc3)CC2n2c(=O)n(-c3ccccc3)c(=O)n2C1 (stereo unspecified) | i | 3% | -1% | -20% | -19% | i
NC(=O)CC(NC(=O)c1cccc(Br)c1)c1ccc(NC2CCCCCCCCCCC2)c([N+](=O)[O-])c1 (stereo unspecified) | i | -1% | 15% | 2% | -12% | i
O=S(=O)(Nc1ccc(C(F)(F)F)cc1)c1cnc[nH]1 | i | 0% | -11% | 18µM* | 23µM* | i
CC1CC(C)C[N+](=C2C=C(N3CCCC3)CC(C)(C)C2)C1 (stereo unspecified) | i | ? | 9.2µM* | 0.21µM* | 0.0082µM* | 5.8µM*
CS(=O)(=O)c1ccc2nc(NC(=O)c3ccc(N4C(=O)CCC4=O)cc3)sc2c1 | i | -6% | -5% | ? | -32% | i
O=C(Nc1cccc(S(=O)(=O)N2CCCC2)c1)c1cccc(S(=O)(=O)N2CCOCC2)c1 | i | 7% | -4% | ? | ? | i
SMILES | KB-V1 MDR tox | HT1080 IDH1KD tx | HT1080-NT tox | TDP1 cell CPT | DT40 TDP1 no CPT | KB-3-1 cytotox
CC(C)c1nnc(NC(=O)CCC(=O)NC2CCCc3ccccc32)s1 (stereo unspecified) | ? | -3% | 4% | ? | 15µM* | i
CCC1OC23CCCCC2C(C#N)(C(=N)O3)C1(C#N)C#N (stereo unspecified) | i | 13% | -2% | ? | 13µM* | ?
CC(=O)N1CCN(c2ccc(NC(=O)c3ccc(Cl)cc3)cc2)CC1 | i | 13% | 4% | 5% | -18% | i
CCC(=O)c1cn(CC(=O)Nc2ccc(C)cc2C)c2ccccc12 | i | -12% | -8% | -18% | -29% | i
CC(NC(=O)C1CCCN(C(=O)c2ccc(Cl)cc2)C1)c1cccc(C(F)(F)F)c1 (stereo unspecified) | i | 0% | -2%[9.24 µM] | -69% | ? | i
N#Cc1ccsc1NC(=O)CCN1CCN(C(c2ccccc2)c2ccccc2)CC1 | i | 0% | -15% | 29µM* | 26µM* | i
CC(C)=CCC/C(C)=C/CC/C(C)=C/CC/C=C(\C)CC/C=C(\C)CCC=C(C)C | . | . | . | -3% | -25% | .
O=C(COc1ccccc1[N+](=O)[O-])c1ccccc1 | i | ? | ? | 3.7µM* | 5.2µM* | i
COCc1ccc(C(=O)N2CCOc3ccc(CN4CCN(c5ccc(F)cc5)CC4)cc3C2)o1 | . | . | . | 21µM* | 21µM* | .
COc1ccc(-n2c(/C=C3\C(=O)N(C)c4ccccc43)nc3ccccc3c2=O)cc1 | i | -1% | -4% | -1% | ? | i
CCCCC[C@H](C)N1C[C@@H](COCc2ccccc2)Oc2cc(N3CC[C@H](N(C)C)C3)ccc2S1(=O)=O | ? | -25% | ? | ? | ? | i
Cc1onc(-c2ccccc2Cl)c1C(=O)NCc1nc(-c2ccc(C(F)(F)F)cc2)no1 | ? | ? | -10% | ? | 15µM* | i
OCCCc1cn(Cc2ccccc2)c2ccccc12 | i | -12% | -27% | -7% | -12% | i
O=C(NCc1cc(C(F)(F)F)cc(C(F)(F)F)c1)C1CC(c2ccccc2F)=NO1 (stereo unspecified) | i | -25% | 0% | ? | ? | i
